Test results from PubChem BioAssay.
Active and inactive are the calls of the source.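 Rule for the calls, unless noted: active = GFP response below 50% of the DMSO control; inconclusive = fewer than 70 events counted for a yeast strain; inactive = the rest.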

Tests used:
[1] = hit retest on RPL19A-GFP reporter strain – cell-based, S. cerevisiae, flow cytometry, cherry picks, mother/daughter gates, confirmation (AID 2270); conditions: 3 h, at 10 µM, stronger effect = lower value, 100 = same GFP as DMSO wells
[2] = yeast TOR pathway reporter LAP4-GFP change – cell-based, cherry picks, flow cytometry, mother/daughter gates, confirmation (AID 2271;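 active = GFP response above 150% of the DMSO control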;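 note: ratio of sample to DMSO plate mean so 100% equals DMSO level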); conditions: S. cerevisiae LAP4-GFP strain, 3 h, at 10 µM, stronger effect = higher value, 100 means same as DMSO control
[3] = TOR pathway reporter MEP2-GFP, retest of hits – S. cerevisiae, flow cytometry GFP, cherry picks, confirmation (AID 2272;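 active = GFP response above 150% of the DMSO control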;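 note: ratio of well signal to plate DMSO mean so 100% equals DMSO level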); conditions: S. cerevisiae MEP2-GFP strain, 3 h, at 10 µM, stronger effect = higher value
[4] = TOR pathway CIT2 reporter hit retest – S. cerevisiae, GFP fusion, cherry picks, mother/daughter gates, confirmation (AID 2274;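 active = GFP response above 150% of the DMSO level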); conditions: S. cerevisiae CIT2-GFP strain, flow cytometry, 3 h, at 10 µM, stronger effect = higher value
[5] = measured here: daughter cell gate
[6] = measured here: mother cell gate
[7] = measured here: daughter cell gate response
[8] = measured here: mother cell gate response

| SMILES | GFP response vs DMSO [1] | GFP response vs DMSO [1, 5] | GFP response vs DMSO [1, 6] | GFP response relative to DMSO [2] | GFP response relative to DMSO [2, 7] | GFP response relative to DMSO [2, 8] | GFP response vs DMSO [3] | GFP response, % of DMSO [4] | GFP response, % of DMSO [4, 5] | GFP response, % of DMSO [4, 6] |
| --- | --- | --- | --- | --- | --- | --- | --- | --- | --- | --- |
| O=C(CSc1ccc(-c2ccccn2)nn1)N1CCCCC1 | 99.9% (inactive) | 100% | 99% | 101% (inactive) | 101% | 101% | 99.5% (inactive) | 99.3% (inactive) | 100% | 96.8% |
| COc1ccc(-c2cc3cc(C(=O)O)ccn3c2C(=O)c2ccccc2)cc1 | 97% (inactive) | 95.6% | 98.4% | 107% (inactive) | 106% | 108% | 105% (inactive) | 98.3% (inactive) | 99.1% | 99.7% |
| Cc1ccc(/C=C/C(=O)c2ccc([N+](=O)[O-])o2)cc1 | 101% (inactive) | 107% | 91.8% | 89.4% (inactive) | 89.8% | 85.2% | 114% (inactive) | 106% (inactive) | 114% | 89.3% |
| CC[n+]1cc(C)ccc1/C=C/c1ccc(N(C)C)cc1 | 104% (inactive) | 106% | 103% | 134% (inactive) | 138% | 128% | 162% (inactive) | 134% (inactive) | 141% | 126% |
| O=[N+]([O-])c1cc(/C=N/O)ccc1Oc1ccccc1Cl | 76.7% (inactive) | 75.3% | 70.2% | 146% (inactive) | 106% | 134% | 146% (inactive) | 155% (active) |  |  |
| CC(=O)Nc1ccc(NC(=O)CSc2ncc(C(=O)Nc3ccccc3)c(=O)n2C)cc1 | 96.6% (inactive) | 97.1% | 99.1% | 97% (inactive) | 97.5% | 97.3% | 96.8% (inactive) | 105% (inactive) | 103% | 104% |
| O=[N+]([O-])c1ccc(-c2cn3nc(-c4ccccc4)c(-c4ccccc4)nc3n2)cc1 | 102% (inactive) | 101% | 96.2% | 115% (inactive) | 115% | 114% | 227% (active) | 109% (inactive) | 106% | 108% |
| CCOc1cc(/C=C2\C(=N)N3N=C(S(=O)(=O)CC)SC3=NC2=O)ccc1OC(=O)c1ccco1 | 104% (inactive) | 104% | 105% | 89% (inactive) | 92.5% | 90.1% | 104% (inactive) | 115% (inactive) | 113% | 113% |
| CN1CCN(C(=O)CC2C(=O)NCCN2Cc2ccc(-c3ccccc3)cc2)CC1 (centres undefined) | 96.2% (inactive) | 96.2% | 98.5% | 100% (inactive) | 102% | 99.5% | 97.5% (inactive) | 97.8% (inactive) | 100% | 99.1% |
| CCn1cc(/C=C/c2cc[n+](C)cc2)c2ccccc21 | 105% (inactive) | 101% | 107% | 117% (inactive) | 119% | 117% | 154% (inactive) |  |  |  |
| Cc1cc(N2CCCCC2)n2nc(C)c(-c3ccccc3)c2n1 | 99.7% (inactive) | 97.3% | 100% | 95% (inactive) | 97.2% | 96.2% | 97.8% (inactive) | 97.8% (inactive) | 96.5% | 97.7% |
| Cc1nnc(NC(=O)c2ccc(S(=O)(=O)N(C)Cc3ccccc3)cc2)o1 | 98.4% (inactive) | 98.1% | 98.2% | 101% (inactive) | 99.2% | 101% | 102% (inactive) | 103% (inactive) | 101% | 102% |
| O=S(=O)(c1ccccc1)c1ccc(C(F)(F)F)cn1 | 97.6% (inactive) | 98.3% | 97.8% | 96.1% (inactive) | 95.1% | 95.1% | 101% (inactive) | 95.9% (inactive) | 96.8% | 95.7% |
| Cc1cc(C)nc(/N=c2/ssnc2Cl)c1 | 88.7% (inactive) | 87.3% | 86.4% | 142% (inactive) | 131% | 143% | 107% (inactive) | 124% (inactive) | 110% | 116% |
| Cn1cnc([N+](=O)[O-])c1S(=O)(=O)c1cccc(Cl)c1 | 103% (inactive) | 99.9% | 100% | 107% (inactive) | 104% | 108% | 103% (inactive) | 118% (inactive) | 119% | 113% |
| CN(C)c1ccc(N=Cc2nc(-c3ccccc3)oc2OC(=O)c2cccc(Br)c2)cc1 | 96.2% (inactive) | 90.4% | 89.1% | 93.7% (inactive) | 84.2% | 93% | 94.4% (inactive) | 92.2% (inactive) |  |  |
| CCCn1c(=N)c(C(=O)NC2CCCC2)cc2c(=O)n3cccc(C)c3nc21 | 100% (inactive) | 85.2% | 78% | 96.2% (inactive) | 100% | 99.3% | 104% (inactive) | 104% (inactive) |  |  |
| CN=C(NC)SC1CC(=O)N(c2ccccc2)C1=O (centres undefined) | 99.3% (inactive) | 97.8% | 102% | 99.8% (inactive) | 98.7% | 103% | 97.8% (inactive) | 92.6% (inactive) | 93.2% | 91.2% |

| SMILES | GFP response vs DMSO [1] | GFP response vs DMSO [1, 5] | GFP response vs DMSO [1, 6] | GFP response relative to DMSO [2] | GFP response relative to DMSO [2, 7] | GFP response relative to DMSO [2, 8] | GFP response vs DMSO [3] | GFP response, % of DMSO [4] | GFP response, % of DMSO [4, 5] | GFP response, % of DMSO [4, 6] |
| --- | --- | --- | --- | --- | --- | --- | --- | --- | --- | --- |
| O=C(Nc1cc(Sc2ccccn2)cc([N+](=O)[O-])c1)c1cccc(Cl)c1 | 96.9% (inactive) | 95.3% | 96.3% | 102% (inactive) | 104% | 104% | 106% (inactive) | 88.9% (inactive) | 86.9% | 89.3% |
| COc1ccc(NC2=C(Cl)C(=O)N(CCc3ccccc3)C2=O)c(OC)c1 | 98% (inactive) | 96.6% | 97.2% | 102% (inactive) | 101% | 104% | 98.8% (inactive) | 98.4% (inactive) | 98.4% | 97.7% |
| CCC(Sc1nc(=O)cc(N)n1-c1ccccc1)C(=O)Nc1cc(C)on1 (centres undefined) | 98.2% (inactive) | 98.8% | 95.3% | 105% (inactive) | 105% | 96.5% | 108% (inactive) | 109% (inactive) | 111% | 104% |
| Cc1[nH]n(-c2ccccc2)c(=O)c1C(c1ccccc1[N+](=O)[O-])C(C#N)C#N (centres undefined) | 106% (inactive) | 84.6% | 98.8% | 192% (active) | 168% | 195% | 112% (inactive) | 98.4% (inactive) | 113% | 81.8% |
| O=C1c2cccc3cccc(c23)C(=O)N1c1cccnc1 | 100% (inactive) | 102% | 101% | 85% (inactive) | 86.4% | 85.5% | 98.3% (inactive) | 99.7% (inactive) | 105% | 98.5% |
| Cn1ncc(S(=O)(=O)Cc2ccccc2)c(Cl)c1=O | 94.2% (inactive) | 90.6% | 87.7% | 316% (active) | 160% | 319% | 100% (inactive) | 92.6% (inactive) | 101% | 84.3% |
| Cc1noc2ncnc(Sc3ccc(Cl)cc3)c12 | 96.6% (inactive) | 94.9% | 97.2% | 140% (inactive) | 130% | 141% | 102% (inactive) | 104% (inactive) | 101% | 102% |
| CSc1ccc(/C=C/C(=O)c2c(O)cc(C)oc2=O)cc1 | 105% (inactive) | 106% | 103% | 131% (inactive) | 125% | 135% | 120% (inactive) |  |  |  |
| CCN(CC)S(=O)(=O)c1ccc(O)c(C(=O)OCC(=O)NC2CCCC2)c1 | 99.2% (inactive) | 97.9% | 99.5% | 98.2% (inactive) | 97.5% | 97.3% | 96.8% (inactive) | 105% (inactive) | 103% | 103% |
| O=C(Nc1ccc(F)cc1)c1cc2cc(Cl)ccc2[nH]1 | 97% (inactive) | 96.9% | 96.2% | 101% (inactive) | 97.6% | 94% | 100% (inactive) | 99.7% (inactive) |  | 92.6% |
| O=c1cc(-c2c(F)c(F)c(F)c(F)c2F)oc2c(F)c(F)c(F)c(F)c12 | 105% (inactive) | 101% | 101% | 145% (inactive) | 120% | 145% | 131% (inactive) | 132% (inactive) | 119% | 118% |
| O=C(Nc1c(-c2ccccc2)nc2ccccn12)c1ccco1 | 100% (inactive) | 102% | 99.8% | 99.2% (inactive) | 94.4% | 96.1% | 98.3% (inactive) | 103% (inactive) |  | 106% |
| O=C(/C=C/c1ccccc1)c1ccccc1O | 103% (inactive) | 105% | 103% | 130% (inactive) | 130% | 129% | 153% (inactive) | 137% (inactive) | 139% | 132% |
| COc1ccc(C(=O)c2nccc3ccccc23)cc1 | 96.8% (inactive) | 86.1% | 91.3% | 106% (inactive) | 104% | 99.3% | 96.2% (inactive) | 98.3% (inactive) |  |  |
| COc1ccc(C2CC(c3c(-c4ccccc4)c4cc(Cl)ccc4[nH]c3=O)=NN2S(C)(=O)=O)cc1 (centres undefined) | 100% (inactive) | 99.1% | 102% | 99.2% (inactive) | 97.6% | 97.2% | 100% (inactive) | 99.7% (inactive) | 101% | 99.7% |
| Cc1cc(C)c2c(c1)/C(=C/C(=O)c1ccc(Br)s1)C(=O)N2 | 104% (inactive) | 102% | 103% | 99.5% (inactive) | 101% | 102% | 105% (inactive) | 94.4% (inactive) | 93.8% | 94.4% |
| COc1ccc(N2C(=O)C(Cl)=C(Nc3c(C)n(C)n(-c4ccccc4)c3=O)C2=O)cc1 | 102% (inactive) | 106% | 101% | 100% (inactive) | 101% | 101% | 99.5% (inactive) | 92.1% (inactive) | 87.2% | 87.5% |
